Screens (PubChem)
Only some compounds are listed: those with a hit (about 2.2% of all), similar ones and a draw of the others.
BaF3 tox: reduces parental Ba/F3 cell viability, JAK2V617F counter-screen | inhibition, % at 5.6 µM | 1.1% of 220,000 active | CellTiter-Glo ATP luminescence | AID 1486;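 active = inhibition above a per-campaign cutoff, the mean inhibition of all tested compounds plus 3 SD, cut at about 27% in these data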;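 also: 0% = DMSO wells and 100% = JAK Inhibitor I control wells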
KLF5 inh: kruppel-like factor 5 inhibition; DLD-1 KLF5 promoter-luciferase reporter, luminescence; inhibition, % at 5 µM; 0.23% of 290,000 active;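 active = inhibition above a per-plate limit of that plate's mean compound inhibition plus 3 SD, cut at about 60% in these data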;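 also: 0% = DMSO wells and 100% = LY294002 at 200 µM; higher means less KLF5 promoter-driven luciferase light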
APP transl inh: APP translation inhibition | SH-SY5Y APP 5'UTR-luciferase reporter, luminescence | inhibition, % at 2 µM | AID 1285 | 0.82% of 190,000 active;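 active = inhibition above a set limit, derived from the sample mean plus 3 SD, cut at about 45% in these data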
aSyn 5UTR inh: 5' untranslated region of α-synuclein, MLPCN primary screen. alpha-synuclein 5'UTR reporter, inhibitor activity. inhibition, % (tested at 7.5 µM). 0.82% of 300,000 active; in the data active = inhibition above about 60%;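 also: H4 neuroglioblastoma cells stably carrying SNCA 5'UTR luciferase fusion; 0% = DMSO wells and 100% = positive control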
IEC-6 cytotox: counter-screen for KLF5 inhibitors: cytotoxicity in IEC-6 cells | inhibition, % at 5 µM | AID 1825 | IEC-6 cytotoxicity, luminescence viability | 0.78% of 290,000 active;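 also: 0% = plate median of test compound wells and 100% = cytotoxic reference compound wells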
Ba/F3 V617F tox: lowers viability of Ba/F3 cells expressing EpoR and JAK2V617F. ATP luminescence. 1.1% of 220,000 active. AID 1446. inhibition, % at 5.6 µM;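 active = inhibition above the campaign mean plus 3 SD over all tested compounds, cut at about 24% in these data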;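 also: cytokine-independent growth of Ba/F3 cells driven by EpoR plus mutant JAK2; 0% = DMSO-treated cells and 100% = JAK inhibitor I control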
IEC-6 tox confirm: confirmation of cytotoxic compounds in rat IEC-6 intestinal epithelial cells. shares compounds with IEC-6 cytotox. IEC-6 rat intestinal epithelial viability, luminescence. inhibition, % at 5 µM. 63% of 1,900 active. AID 1907;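 also: 0% = vehicle and 100% = reference cytotoxic drug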
* = called active by the depositor; x = no result given. Rule as the data show it, unless noted: active = inhibition above about 22%; inactive = the rest.

SMILES	BaF3 tox	KLF5 inh	APP transl inh	aSyn 5UTR inh	IEC-6 cytotox	Ba/F3 V617F tox	IEC-6 tox confirm
CCN1/C(=C/c2ccc3cc(C)ccc3[n+]2CC)Sc2cc(C)ccc21	85*	17	63*	x	35*	99*	34*
COc1ccccc1C(=O)COC(=O)c1ccc(N(C)C)cc1	1	-71	-142	-218	-9	0	x
COc1ccc(S(=O)(=O)N2CCC(C(=O)NC3CCCCC3)CC2)cc1C	x	-20	x	25	-1	x	x
Cc1cccc(NC(=O)CN2C(=O)N/C(=C/c3cc(C)n(-c4cccnc4)c3C)C2=O)c1	0	-21	-8	16	1	-2	x
O=C(Nc1ccccc1C(=O)NCC1CCCO1)c1ccc(Cl)cc1 (configuration not stated)	x	-23	x	12	0	x	x
COc1ccc(C(=O)CSc2ncnc3nc[nH]c23)cc1	4	-32	x	-16	-4	0	x
COc1cc(-c2noc(C)c2C#Cc2ccsc2)cc(OC)c1OC	x	57	x	69*	83*	x	61*
CCN1CCN(C(c2ccc(C(F)(F)F)cc2)c2ccc3cccnc3c2O)CC1 (configuration not stated)	x	29	x	25	15	x	x
CCOc1ccc(Cl)cc1S(=O)(=O)N1CCC(C(=O)NCc2cccnc2)CC1	x	-13	x	-4	-5	x	x
CCOC(=O)c1c(-c2ccccc2)csc1NC(=O)CCN1C(=O)c2ccccc2C1=O	3	-4	-7	3	3	-1	x
Cc1cccc(N2CCN(S(=O)(=O)c3cc(-c4cc(C)no4)ccc3C)CC2C)c1 (configuration not stated)	x	30	x	11	50*	x	32*
CN(c1ccccc1)S(=O)(=O)c1ccc(NC(=O)c2ccccc2)cc1	1	8	-10	-32	2	-5	x
CC(C)(C)c1ccccc1OCC(=O)NCc1ccccc1	x	-33	x	-1	-7	x	x
O=C(CC1Oc2ccccc2NC1=O)NCc1ccccc1 (configuration not stated)	0	-23	-2	2	-7	-5	x
COC(=O)c1[nH]c2c(c1C)C(=O)CC(c1cccs1)C2 (configuration not stated)	82*	45	95*	85*	84*	79*	50*
CC(=O)Nc1ccc(N/C(=N\S(=O)(=O)c2ccccc2)c2ccccc2)cc1	x	-37	x	3	0	x	x
Cc1ccc(/C=N/NC(=O)c2ccc3c(c2)OCCO3)s1	37*	-36	x	-118	34*	65*	49*
COc1ccccc1C(=O)Nc1ccc2c(c1)nc(CCNC(=O)c1ccco1)n2C	x	28	x	-295	69*	x	53*
Cc1[nH]n(-c2ccccc2)c(=O)c1/C=N/NC(=O)c1cccc(F)c1	x	61	x	58	22*	x	10
CCn1c(=O)c2cc(C(=O)NCCCOC)sc2c2ccccc21	x	-34	x	-85	22*	x	13
CC(C)n1cc(NC(=O)c2cc(-c3ccccc3)on2)cn1	28*	-3	77*	-218	64*	41*	46*
Cc1ccc(S(=O)(=O)CCC(=O)N2CCN(c3ccc([N+](=O)[O-])cc3)CC2)cc1	x	6	x	29	1	x	x
O=C(Cc1cn2ccsc2n1)OCc1ccccc1	-1	-14	-6	x	35*	-2	19
COc1cc(OC)nc(-n2ncc(Br)c(Br)c2=O)n1	87*	-20	94*	x	56*	96*	70*
Cc1cccc(COc2ccc(/C=C3/C(=O)N(C)C(=S)N3C)cc2)c1	x	-30	x	-16	-2	x	x
SMILES	BaF3 tox	KLF5 inh	APP transl inh	aSyn 5UTR inh	IEC-6 cytotox	Ba/F3 V617F tox	IEC-6 tox confirm
COc1ccc(NC2=C(NC(C)=O)C(=O)c3ccccc3C2=O)cc1	x	-13	x	18	44*	x	14
COc1ccccc1CNC(=S)NCc1ccc(F)cc1	x	-31	x	-11	-2	x	x
CCn1c(=O)cc(SCC(=O)NCCCN2CCN(c3ccccc3F)CC2)c2ccccc21	18	-14	11	-41	22*	11	27*
FC(F)(F)c1nnc2c(Sc3ccc(Cl)cc3)nc3ccccc3n12	4	-29	7	37	2	4	x
COc1ccc(OC)c(NC(=O)CCC(=O)Nc2nnc(C(C)C)s2)c1	x	-38	x	10	4	x	x
COc1ccc2[nH]c(=O)c(CN(CCO)S(=O)(=O)c3c(C)ccc4nsnc34)cc2c1	-2	-11	-1	15	2	-2	x
Cc1ccccc1-c1nc(CN2CCC(C(=O)NCCCN3CC(C)CC(C)C3)CC2)c(C)o1 (configuration not stated)	21	1	-12	1	60*	15	53*
O=Cc1cccnc1SCc1ccccc1	x	x	x	-39	x	x	x
O=C(/C=C/c1ccco1)Nc1ccccn1	56*	-112	-73	12	28*	63*	58*
Cc1nnc(NC(=O)c2nc(S(=O)(=O)Cc3ccccc3)ncc2Cl)s1	x	5	x	-23	34*	x	-4
CC(C)(C)C(=O)N1CCN(c2ccc(NC(=O)c3ccc([N+](=O)[O-])o3)cc2)CC1	x	47	x	29	101*	x	58*
CC1=C(C(=O)OCc2ccc3c(c2)OCO3)C(c2ccc(F)cc2)NC(=O)N1 (configuration not stated)	31*	41	44	19	38*	52*	47*
C/C(=N\NC(=O)c1ccc2c(c1)OCCO2)c1ccccc1	0	-37	x	73*	31*	0	9
Cc1ccc(C(C)C)c(OCc2ccc(C(=O)N/N=C/c3cccc(O)c3O)cc2)c1	90*	34	80*	108*	41*	97*	78*
O=C(Cc1ccc([N+](=O)[O-])cc1)OCc1c(F)cccc1Cl	x	-32	x	1	-1	x	x
COc1ccc(Cn2cnc3c(N)c(C)c(C)cc32)cc1	7	-15	5	24	-4	-1	x
O=[N+]([O-])c1cccc(S(=O)(=O)NCc2ccncc2)c1	x	-18	x	-13	9	x	x
Cc1oc(-c2cccc(Cl)c2)nc1CN1CCC(C(=O)NCCCN2CC(C)CC(C)C2)CC1 (configuration not stated)	x	-27	x	4	22*	x	53*
CCc1nnc(NC(=O)C(NC(=O)c2ccccc2Cl)C(C)C)s1 (configuration not stated)	1	14	10	8	-2	0	x
O=C1NC2(CCCCO2)CO1 (configuration not stated)	x	-10	x	-20	2	x	x
Cc1ccc(CNC(=O)c2cc3c(=O)n4ccccc4nc3n(Cc3ccco3)c2=N)cc1	x	x	x	-12	x	x	x
CCc1ccc(-n2cc(-c3ccc(F)cc3)[n+]3c2SCCC3)cc1	74*	-3	4	28	28*	83*	26*
Cc1ccc2[nH]c(C(=O)N/N=C/c3ccc([N+](=O)[O-])cc3)c(C)c2c1	x	32	x	-63	34*	x	26*
COc1cc(/C=C/c2nc3ccccc3c(=O)[nH]2)cc(OC)c1OC	x	32	x	-84	61*	x	71*
COc1ccc(NC(=O)c2nc(S(=O)(=O)Cc3cccc(C)c3)ncc2Cl)c(OC)c1	x	24	x	82*	66*	x	20
C=CC[C@@H]1C=C(C)C[C@H](C)C[C@H](OC)[C@H]2O[C@@](O)(C(=O)C(=O)N3CCCC[C@H]3C(=O)O[C@H](/C(C)=C/[C@@H]3CC[C@@H](O)[C@H](OC)C3)[C@H](C)[C@@H](O)CC1=O)[C@H](C)C[C@@H]2OC	x	x	x	1	x	x	x
